This is an account of results in the supplement of paper PMC6555819.

This experiment has as its system PPARg DBDmut IVT, anti-PPARg (DBD mutation: PPARg1 K132A/R137A, NR concentration 270 nM). The experiment is described as follows: PBM binding z-score (relative to random genomic background probes); higher = stronger binding; sequences stand for … in GC…GCGATTGACAGCGTAGAATGAAGG
Summed up:
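Probes were double-stranded and carried 34-nt variable regions with direct-repeat seeds, single-nucleotide variants, half-site ablations and random human genomic background sequences, printed on custom Agilent 4×180K protein-binding microarrays. Arrays were incubated 1 h with ligand-free nuclear receptor dimers in PBS pH 7.4, 2% milk, 0.02% Triton X-100, 1 mM DTT, 0.2 mg/mL BSA and 0.4 mg/ml salmon testes DNA. Antibodies against each partner (one per run) detected binding, and scanned fluorescence was regression-normalized. Binding z-scores use the random background probes as reference.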
With ATATGTAGGTTAGCTGTGGTCATTCAGACTAGGC, the PBM binding z-score came to 2.03. The sequence TCTCGGAGGACACGAAAGGTCAGCGCTCGACATC showed a PBM binding z-score of 0.158. TCCTGTAGATCAAAGGTTAAGAAAGCCGAAGCCT: the PBM binding z-score was determined as 0.441.

The sequence TCTAGTTGGTCGAAGGTCACACACTCGAAATGCG showed a PBM binding z-score of 1.13. Take TCATATAGGTAAAGGTGAAAGTCGAACGATATGA: the PBM binding z-score is 1.2.

TAGCCTAGGTCATTCATGGGCCAGTATAGAAAGC registered a PBM binding z-score of 0.314. In turn, AGAATGAGCTTATACGTAGATCAGGGAAGAAAGT returned a PBM binding z-score of 0.438. GCGACTGGGGCAAAGCAGGTTACCATAAGGTTGG came in with a PBM binding z-score of -0.872. As for ACTAGTTTGTCAGCTGAGGTCACACACAATTCGG, the figure is 1.54. In turn, ATACCAAGGTGTTCGTGAGGTCGTTGATACTAAC came in with a PBM binding z-score of 0.323. Turning to CCAGACAGGTGAAAGGTAAGTCAGTCTGGTACGC, the PBM binding z-score is -0.609.

Regarding AGAATGAGGTTATACGTATATCAGGGAAGAAAGT, the PBM binding z-score amounted to 1.56. Consider GCTATTAGTTGAAAGGGCTACCGAATGATTCTCG, for which the PBM binding z-score came to 0.104.

Sequence CCTACTGGGCCAAAGGTCATTGTTTCCAATGCTC gave a PBM binding z-score of 1.37. Sequence GCTAGCAGGCCATTTGGGTCTCTCAATGACGGGC registered a PBM binding z-score of -1.65.

Turning to TCGAGTAGGTTAGTTGGGGCATTCAGCCAACATA, the PBM binding z-score is -0.228. For the sequence AATACAGGGCCACTAGGCCAGAGTAGGTACGAAT, the PBM binding z-score amounted to 0.0878.

For the sequence ATACGTAGGTTAGCTGGGGTCATTCAGACTAGGC, the PBM binding z-score stood at 0.0192. Sequence GCTAGTTGGCCAGTAAAAGGTCACACACCGGTCG had a PBM binding z-score of -0.574.

TGTCAAAGTTCAGAGGTAACGTAAGTATCCACAC gave a PBM binding z-score of 1.39.

The sequence ATCTCTAGGTCAGACTCAGTTCAGTGAAGAACGC showed a PBM binding z-score of 1.61.

For TCACATAGGTAAAAGGTGAAAGTCGGTGTGGTAA, the PBM binding z-score worked out at 0.575. TCTTGTAGATGAATAGAGGTTAAGAAAGTGCGCT returned a PBM binding z-score of 0.95. In the case of AGAATTAGGTTACCAAAGATCAGGGAAACGCTTG, the PBM binding z-score was found to be 0.973. In the case of ATCTCTAAGTAAAGTTCAGTGAAAGATCGATAGA, the PBM binding z-score worked out at 1.06. As for AATAGAGGGTCACTAGGCCAGAGTAGGTACGAAT, the figure is 0.194; as for AGAACGAGGGCACGCTGATTTGATAGCAGAGTAG, -0.124. For the sequence GGAACGAGGGCAAGTTGATGGCAGAGTTTGATGG, the PBM binding z-score is -0.96.

CCTAGTTGGTCAATGTCACACACGCTATAGGTAC came in with a PBM binding z-score of 1.28. The same measure for TCATTTAGGTAATACAGGTGAAAGTCGGCATCTA: 1.6; for CCTTACGGGTTACTGACAGGTTATAGCATTTGGA: -0.367. As for ACTATTCGTTGACTTAGGGCAACCGATACGACGC, the PBM binding z-score came to 1.54.

For the sequence ACCTCTAGGTAAGACTCAGTTCAGTGAAGAACGC, the PBM binding z-score is -0.421.

Consider CGTCCAAGGTCAATGCTAGGTCAGTGAAAGCATT, for which the PBM binding z-score turned out to be 0.749.

The sequence ACTATTAGTTGAGACGAGGGCAACCGCTAGGTTG returned a PBM binding z-score of 0.359. Sequence TCTTGTAGATCAAAAGAGGTTAAGAAAGTGCGCT yielded a PBM binding z-score of 0.122. Turning to CGAACGAGGGCATGAGTTGAGAGCAAATGCCGAT, the PBM binding z-score is -0.733. Take GCTATTAGTTGAAAGGGCAACCAAATGATTCTCG: the PBM binding z-score came out at 0.602. As to CAAACTAGGTCAAAGGTCAAAGGCGAGCCAACCA, the PBM binding z-score is 2.24. The same measure for GCTTGTAGATCAACGTTAAGAAAGACTAAGCTAA: 0.507.
